Structures are written as SMILES. About 11,000 (3.5%) of roughly 310,000 compounds were called active. Entries that show only a call come without a potency. Not shown: some 8% with an inconclusive outcome. Calls follow the shape of the dose curve; as a rule, active = well fitted inhibition curve with a large enough effect; inconclusive = small, poorly fitted or top-dose-only effect, or effect the other way; inactive = flat fitted curve, though single readings scatter. The full list was thinned out, with actives kept by preference.
Potency is read from the fitted curve at half-maximal effect.

This assay in a line: VP16 counterscreen qHTS for inhibitors of ROR gamma transcriptional activity.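 Also: Gal4-VP16 expression switched on by copper sulfate through the metallothionein promoter; nearly all actives have a fitted effect of over 50% in size.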 The conditions noted are these: Drosophila S2 Gal4-VP16 UAS-luciferase, luminescence, 20 h; series mostly up to 53.6 µM. The text has this:
NIH Molecular Libraries Probe Production Network [MLPCN]
NIH Chemical Genomics Center [NCGC]
Assay Provider: Dan Littman, New York University
The retinoic acid-related orphan receptor (ROR) gamma is a transcription factor that has a central role in the differentiation of Th17 cells, a subset of T helper cells that secrete the inflammatory cytokines IL-17, IL-17F, and IL-22. Th17 cells have been implicated in graft versus host disease, autoimmune disease and asthma. ROR gamma is induced in naive T helper cells in the presence of TGF-beta combined with IL-6, IL-21, or IL-23, and thereafter directs the expression of the Th17 lineage cytokines. To identify nonspecific inhibitors, a Drosophila Schneider cell line was stably transfected with two vectors: a gene expressing a fusion of the Gal4 DNA binding domain and VP16 transactivation domain under the control of the metallothionine promoter and a Photinus luciferase reporter regulated by the Gal4 binding site enhancer, UAS. […] Small molecule inhibitors that inhibit components common to the RORgt and VP16 assays, such as the Gal4 DNA binding domain or the UAS luciferase reporter, will be active in both assays and thus scored as nonspecific.
For screening, 600 cells in 4 uL/well were dispensed into white solid 1536-well plates (Grenier) using a solenoid-based dispenser. Following transfer of 23 nL compound or DMSO vehicle by a pin tool, the plates were incubated 1 hr at ambient temperature, and 1 uL/well copper sulfate (700 uM final concentration) was added. The plates were centrifuged 15 s at 1000 RPM and incubated 20 hr at ambient temperature. After addition of 1.5 uL Photinus luciferase detection reagent, the plates were incubated 10 min at ambient temperature and then read by a ViewLux (Perkin Elmer) to detect luminescence.
On the technique in general: A counterscreen serves to expose hits that act by an unwanted route or on another target.
As for `COc1ccc(C(=O)N/N=C(\C)CC(=O)Nc2ccc(Cl)cn2)cc1`, the Potency result is “inactive”.

On to `CC(c1ccccn1)N(C)C(=O)c1ccc2nc(Cc3cccc(Cl)c3)oc2c1` (stereo unspecified), for which the Potency entry was “inactive”.

`CC[C@]1(c2ccccc2OC)C(=O)N(C(=O)OC)N1C(=O)OC`: the Potency entry was “inactive”. In the case of `COc1ccc(CNC(=O)CN(Cc2ccccc2Cl)C(=O)c2csnn2)cc1` it was “inactive”. As for `COc1ccc(-c2cc(C(F)(F)F)nc(SCC(=O)Nc3ccc4c(c3)OCO4)n2)cc1OC`, the Potency result was “inactive”. In the case of `Cc1ccc(-c2csc(NC3OC(=O)c4ccccc43)n2)cc1` (stereo unspecified) it was “inactive”; in that of `CC1(C)Cc2cccc(OCC(=O)NCc3ccccc3)c2O1`, “inactive”. Regarding `CC(=O)Cc1nsc(NC(=O)c2ccc(COc3ccc(C)cc3)o2)n1`, the Potency result is “inactive”. With `Cc1c(C)c(C)c2[nH]c(=S)[nH]c2c1C`, the Potency was 10 µM (active). As to `C[C@]12CC[C@@H]3c4ccc(O)cc4C[C@@H](CCCCCCCCCS(=O)CCCC(F)(F)C(F)(F)F)C3[C@@H]1CC[C@@H]2O` (stereo partly specified), the Potency result is “inactive”. The result for `CC(Oc1ccc(Br)cc1Br)C(=O)NC1CCCC1` (stereo unspecified) reads “inactive”. In the case of `O=C(c1cc(-c2ccc(Cl)cc2)on1)N1CCN(c2ccccc2)CC1`, the Potency result is “inactive”. Consider `O=c1c2ccccc2nc2n1C(CSc1ccc(F)cc1)CN2` (stereo unspecified), for which the Potency entry was “inactive”. In the case of `O=C(O)CCC(=O)Nc1ccc(OCC2CCCO2)cc1` (stereo unspecified) it was “inactive”. `CCOc1ccccc1OCCCNCc1ccccc1`: the Potency entry is “inactive”.

On to `COc1cc(NC(=S)NCCSc2ccc(C)cc2)cc(OC)c1`, for which the Potency is 6.31 µM (active). In the case of `C/C(=N\Nc1nc(Nc2ccccc2)nc(N2CCOCC2)n1)c1cccs1` it was “inactive”. On to `CN(CC1CCCO1)S(=O)(=O)c1ccc(C(=O)Nc2ccc(F)cc2)cc1` (stereo unspecified), for which the Potency entry is “inactive”. The result for `Cc1cccc(C(=O)OCC(=O)Nc2ccc(F)cc2)c1` reads “inactive”; that for `CCCCn1c(=S)[nH]c2ncccc2c1=O`, 3.55 µM (active); that for `Cc1ccccc1C(=O)N1CCN(c2ccc(NC(=O)c3cccs3)cc2)CC1`, “inactive”. For the molecule `CNC[C@H](CC1CCCCC1)NC[C@H](NCCC1CCCC1)[C@H](C)O`, the Potency entry was “inactive”. On to `O=C(Nc1ccccc1)c1nnsc1S(=O)(=O)c1ccc(Cl)cc1`, for which the Potency was 11.2 µM (active). As to `O=C(CN1CCC(NC(=O)Nc2ccccc2)CC1)Nc1cccc([N+](=O)[O-])c1`, the Potency result was “inactive”. Turning to `CCc1ccc(-c2nn(-c3ccccc3)cc2CSC(=N)N)cc1`, the Potency is 20 µM (active).

For the molecule `COc1cc(C(=O)NCc2cc3cc(Cl)ccc3n2C)cc(OC)c1OC`, the Potency entry was “inactive”. On to `O=C(NCc1ccccn1)Nc1ccc(F)cc1`, for which the Potency result was “inactive”.

`N#Cc1cccc(NC(=O)COC(=O)c2ccccc2C(=O)c2ccc(Cl)c([N+](=O)[O-])c2)c1`: the Potency is 7.08 µM (active). In the case of `O=[N+]([O-])c1ccc2nc(-c3ccccn3)[nH]c2c1`, the Potency is 6.31 µM (active). In the case of `CCOc1ccc(-c2nc(N)ncc2-c2ccccc2OC)c(O)c1` it was “inactive”. Regarding `Cc1cccc(C(=O)NCCCN(C)CCCNC(=O)c2cccc(C)c2)c1`, the Potency result was “inactive”. In the case of `O=C(c1ccccc1)N1CCN(C(=O)c2cc3nc(-c4ccccc4)cc(C(F)(F)F)n3n2)CC1` it was “inactive”; in that of `COc1cc(/C=N/O)cc(Br)c1OCc1cccc(Cl)c1`, 11.2 µM (active). In the case of `COc1ccc(/C=N/NC(=O)c2ccc3c(c2)OCCO3)c(OC)c1` it was “inactive”. In the case of `CC(C)NC(=O)COCc1cc(-c2ccc3c(c2)OCO3)on1` it was “inactive”. As for `CCOC(=O)/C(=C\c1ccc([N+](=O)[O-])cc1)C(=O)c1cc(C(C)=O)c(Nc2ccccc2)s1`, the Potency is 5.62 µM (active). As to `COc1ccc(NC(=O)CCNC(=O)Cn2cnc3sc4c(c3c2=O)CCCC4)cc1OC`, the Potency entry is “inactive”. In the case of `CNC(=O)C(=O)N/N=C/c1ccccn1` it was “inactive”. As for `CCOc1ccc(CN2CCN(CCCc3ccccc3)C(CCO)C2)cc1` (stereo unspecified), the Potency result was “inactive”.

As to `Cc1ccc(NC(=O)CSCC(=O)NC2CCCCC2)cc1`, the Potency result was “inactive”. With `CCC1Sc2ccc(S(=O)(=O)CCC(=O)NCc3cccs3)cc2NC1=O` (stereo unspecified), the Potency entry was “inactive”. Regarding `CCSc1ncc(Cl)c(C(=O)Nc2cc(C)ccc2C)n1`, the Potency entry was “inactive”. As to `COc1ccc(C(=O)N(C)CC(O)c2ccccc2)cc1OC1CCN(C(C)=O)CC1` (stereo unspecified), the Potency entry is “inactive”. Regarding `O=C(Nc1ccc(Cl)c(Cl)c1)c1ccccc1NC(=O)C1CC=CCC1C(=O)O` (stereo unspecified), the Potency entry is “inactive”. The result for `CC(=N\NC(=O)c1cc(Br)ccc1O)/C(=N/O)C(=O)Nc1ccccc1` reads 11.2 µM (active). In the case of `CCn1c(CC(=O)Nc2ccccc2C)nnc1SCC(=O)NC1=NCCS1` it was “inactive”; in that of `COc1ccccc1NC(=O)c1ccc(C)s1`, “inactive”.

In the case of `CCCCC(=O)NCc1ccc(F)cc1`, the Potency result is “inactive”. With `COc1cccc(NC(=S)NCCCN2CCOCC2)c1`, the Potency entry is “inactive”. The result for `CCOc1ccc(-c2n[nH]c(C)c2-c2ccccn2)c(O)c1` reads “inactive”; that for `COc1cc(NC(=S)NCc2ccc(S(N)(=O)=O)cc2)cc(OC)c1`, “inactive”. The result for `Cc1ccc(Oc2ccc(N)cc2)cc1` reads “inactive”; that for `O=C(/C(=C/c1cccc(Cl)c1)c1nc2ccccc2[nH]1)c1ccccc1`, 12.6 µM (active).

As for `Cc1ccnc(N2CCCC(C(=O)NC3CC3)C2)n1` (stereo unspecified), the Potency result is “inactive”.

Turning to `O=C(Nc1ccccc1C(=O)NCCCn1ccnc1)c1ccc(Cl)cc1Cl`, the Potency result was “inactive”.

With `Cc1sc2ncn(CC(=O)NCCCC(=O)N3CCN(c4ccccc4F)CC3)c(=O)c2c1C`, the Potency result is “inactive”. The result for `Cc1ccc(NC(=S)NC2CCCC2)cc1` reads 11.2 µM (active); that for `CCOC(=O)c1[nH]cnc1C(=O)Nc1ccccc1C`, “inactive”. The result for `COc1ccc2c(C)c(CCC(=O)NC3CC3)c(=O)oc2c1C` reads “inactive”. As to `Cc1c(C)c2ccc(OCC(=O)N3CCC(C(=O)O)CC3)c(C)c2oc1=O`, the Potency entry was “inactive”. In the case of `COc1ccc(C2CC(c3ccc([N+](=O)[O-])cc3)=NN2C(C)=O)cc1` (stereo unspecified) it was “inactive”; in that of `NC(=S)N/N=C/c1ccc([N+](=O)[O-])cc1`, “inactive”. The result for `CCOC(=O)c1cc2c(nc1NC(=S)Nc1ccccc1)CC(C)(CC)OC2` (stereo unspecified) reads 7.94 µM (active); that for `CC1CN(C(=S)Nc2cccc(F)c2)CC(C)O1` (stereo unspecified), “inactive”; that for `Cc1ccc(C2=C/C(=C\c3cccnc3)C(=O)O2)cc1`, “inactive”.

With `COc1cccc(N(CC(=O)NCc2ccccc2)C(=O)CCC(=O)Nc2nccs2)c1`, the Potency result was “inactive”. The result for `N=c1oc2ccccc2cc1C(=O)N/N=C/c1ccccc1` reads “inactive”; that for `CC1CC(C)(C)NC(=S)N1CCC(=O)N1CCN(Cc2ccccc2)CC1` (stereo unspecified), “inactive”. In the case of `O=C(O)c1ccc(/C=N/NC(=S)NCc2ccccc2)cc1` it was “inactive”; in that of `CC(C)CCNc1nc(N2CCCC2)c2c(c1C#N)CCN(C)C2`, 11.2 µM (active). The result for `COc1cc(NC(=O)c2ccccc2)c(OC)cc1NC(=O)Cc1ccccc1` reads “inactive”; that for `N#CC(C#N)=CN=c1ccn(Cc2ccc(Cl)cc2Cl)cc1`, “inactive”. Turning to `COc1ccc(CN2C3CCCC2CC(NC(=O)c2cccc(F)c2)C3)cc1` (stereo unspecified), the Potency result is “inactive”. The result for `Cc1cc(Cl)c2oc(C(=O)NC(C)c3ccncn3)c(C)c2c1` (stereo unspecified) reads “inactive”; that for `OC(COc1ccc(F)cc1Cl)CN1CCc2ccccc2C1` (stereo unspecified), “inactive”.

With `Cc1c(C(=O)NCC(c2ccco2)N2CCCC2)oc2ccc(Cl)cc12` (stereo unspecified), the Potency result was “inactive”. In the case of `Cc1ccc(/C=N/NC(=S)Nc2cccc(S(=O)(=O)N(C)C)c2)o1` it was 15.8 µM (active). The result for `CC(C)[C@@H]1COC(c2cccc(C3=N[C@H](C(C)C)CO3)c2)=N1` reads “inactive”. In the case of `CCN(CC)CCN(C(=O)c1ccc(S(=O)(=O)N2CCOCC2)cc1)c1nc2cc3c(cc2s1)OCCO3` it was “inactive”; in that of `NC(=O)c1ccc(Nc2ccc3c(c2)CCC3)c([N+](=O)[O-])c1`, “inactive”; in that of `COc1ccc(C(=O)NC2CC2)cc1OC1CCN(Cc2ccc(SC)cc2)CC1`, “inactive”.

With `CC(C)(C)c1ccc(CCC2OCC(CN3CCOCC3)O2)cc1` (stereo unspecified), the Potency is 4.47 µM (active). Regarding `O=S(=O)(c1ccc(Cl)cc1)c1nc(-c2ccco2)oc1N1CCCCC1`, the Potency entry is “inactive”. For the molecule `O=C(c1ccc2nc(N3CCOCC3)sc2c1)N1CCN(c2ccc(Cl)cc2)CC1`, the Potency result is “inactive”.

For `O=C(Nc1ccccc1Cl)/C(Cl)=C(\Cl)S(=O)c1ccccc1` (stereo unspecified), the Potency was 0.794 µM (active). `COc1ccc(N2C(=O)C(Cc3ccccc3)NC2=S)cc1` (stereo unspecified): the Potency result was “inactive”. In the case of `CCOc1ccc(S(=O)(=O)N2CCC(C(=O)NCc3ccccn3)CC2)cc1Cl` it was “inactive”; in that of `CCCCCCC(=O)N(O)C1CC(=O)N(c2ccccc2)C1=O` (stereo unspecified), 5.01 µM (active); in that of `COc1ccc(CNC(=O)c2ccc(Br)s2)cc1OC`, “inactive”. In the case of `O=C(COc1ccc(Cl)cc1)NCCS(=O)(=O)N1CCN(c2ccc(F)cc2)CC1` it was “inactive”; in that of `CCCn1nc(NC(=O)C(C)C)c2cc3cc(OC)ccc3nc21`, “inactive”; in that of `O=C(Nc1ccccc1-c1nc2ccccc2[nH]c1=O)c1cccs1`, “inactive”. On to `CCOC(=O)C1CN(S(=O)(=O)c2ccc(OC)cc2)c2cc(Cl)ccc2O1` (stereo unspecified), for which the Potency entry was “inactive”. In the case of `CCCc1ccc(OCCNC(=O)c2ccccc2Br)cc1`, the Potency result is “inactive”. The result for `O=C(CCCN1C(=O)/C(=C/c2ccccc2)SC1=S)Nc1ccc(O)cc1` reads 2 µM (active); that for `COC(=O)c1cc(NC2c3ccccc3C(=O)N2c2ccc(Cl)cn2)cc(C(=O)OC)c1` (stereo unspecified), 11.2 µM (active). In the case of `Fc1ccc(CSc2nnc(-c3cc4c(s3)-c3ccccc3CC4)o2)cc1` it was “inactive”. With `COc1cccc(C(C(=O)NC2CCCC2)N(C(=O)c2ccco2)c2cccc(C(C)=O)c2)c1OC` (stereo unspecified), the Potency result is “inactive”. On to `COc1cc(/C=C/C2=CC(C)(C)NC(=S)N2)cc(OC)c1OC`, for which the Potency was 12.6 µM (active).

As for `O=C(Nc1cccc(C(F)(F)F)c1)c1cnccn1`, the Potency entry is “inactive”. For `CCCCNC(=O)CN1C(=O)NC(Cc2ccccc2)(Cc2ccccc2)C1=O`, the Potency entry is “inactive”.

Values taken from PubChem BioAssay AID2546 (National Center for Advancing Translational Sciences (NCATS), 2010).
